Activity calls are given as the source filed them. No rule for the calls is given here.

The test is described as follows: Immunofluorescence assay for phosphorylation of ATM-targeted proteins for Identifying a Potential Treatment of Ataxia-Telangiectasia: SAR for Probe. Particulars: F2111 A-T fibroblasts, KAP-1 pS824 immunofluorescence, NCS. From the text:
NIH Chemical Genomics Center [NCGC] NIH Molecular Libraries Probe Centers Network [MLPCN] MLPCN Grant: MH089030-01 Assay Submitter (PI): Wei Zheng and Yosef Shiloh Ataxia-telangiectasia (A-T) is a devastating and progressive disease for which, there is no cure. Although A-T is a multisystem disease, it is stereotyped characterized by its neurological symptoms such as truncal ataxia, due to cerebellar cortical degeneration of the Purkinje and granule cells. Other symptoms of A-T are telangiectasias (dilated blood vessels), primary immunodeficiency, marked sensitivity to ionizing radiation (IR), chromosomal instability and predisposition to cancer. The underlying genetic cause of A-T is null mutations in the ATM (A-T mutated) gene. ATM is a nuclear serine/threonine kinase that functions as a master regulator of the cellular responses to double strand breaks (DSBs) in the DNA. Upon activation by DSBs, ATM phosphorylates a plethora of downstream targets, including KAP-1 on […]. KAP-1 phosphorylation occurs shortly in response to DSBs and mediates global chromatin relaxation, which facilitates DSB repair. To screen for small molecules that will compensate for the loss of ATM in cells derived from A-T patients, we monitored KAP-1 phosphorylation as a readout for ATM-like activity using an AlphaLISA assay. […]
Consider `CC(=O)c1c(O)c(C)c(O)c(Cc2c(O)c3c(c(C(=O)/C=C/c4ccccc4)c2O)OC(C)(C)C=C3)c1O`, for which the Potency is 10 µM (active).

The values are drawn from PubChem BioAssay AID504377 (National Center for Advancing Translational Sciences (NCATS), 2011).
